Test results as given in the supplement of paper PMC6555819.

What was measured:
Test in all cases: PBM binding z-score (relative to random genomic background probes); higher = stronger binding; sequences stand for … in GC…GCGATTGACAGCGTAGAATGAAGG
[1] = test system: FXR:RXRa (NR concentration 270 nM, RXRa partner concentration 90 nM)
Outline: (§1)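 Custom Agilent 4×180K protein-binding microarrays carried double-stranded probes, each with a 34-nt variable region. These regions held direct-repeat seeds, single-nucleotide variants, half-site ablations and random human genomic background sequences. Ligand-free nuclear receptor dimers were incubated on the arrays for 1 h, antibodies against each partner (one per run) detected binding, and scanned fluorescence was regression-normalized. Binding z-scores take the random background probes as reference.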

[2] = test system: LXRa:RXRa (NR concentration 270 nM, RXRa partner concentration 90 nM)
Outline: as §1

[3] = test system: LXRa homodimer (NR concentration 270 nM)
Outline: as §1

[4] = test system: LXRb:RXRa (NR concentration 270 nM, RXRa partner concentration 90 nM)
Outline: as §1

[5] = test system: LXRb homodimer (NR concentration 270 nM)
Outline: as §1

[6] = test system: PPARa:RXRa (NR concentration 270 nM, RXRa partner concentration 90 nM)
Outline: as §1

[7] = test system: PPARg:RXRa (NR concentration 180 nM, RXRa partner concentration 90 nM)
Outline: as §1

[8] = test system: PPARg:RXRa 270nM:90nM, anti-RXR (NR concentration 270 nM, RXRa partner concentration 90 nM)
Outline: as §1

[9] = test system: PPARg:RXRa 30nM:10nM, anti-RXR (NR concentration 30 nM, RXRa partner concentration 10 nM)
Outline: as §1

[10] = test system: PPARg:RXRa 90nM:30nM, anti-RXR (NR concentration 90 nM, RXRa partner concentration 30 nM)
Outline: as §1

[11] = test system: PPARg:RXRa DBDmut IVT, anti-RXR (DBD mutation: RXRa K156A/R161A, NR concentration 270 nM, RXRa partner concentration 90 nM)
Outline: as §1

[12] = test system: PPARg:RXRa IVT, anti-PPARg (NR concentration 270 nM, RXRa partner concentration 90 nM)
Outline: as §1

[13] = test system: PPARg DBDmut:RXRa IVT, anti-PPARg (DBD mutation: PPARg1 K132A/R137A, NR concentration 270 nM, RXRa partner concentration 90 nM)
Outline: as §1

[14] = test system: PPARg DBDmut IVT, anti-PPARg (DBD mutation: PPARg1 K132A/R137A, NR concentration 270 nM)
Outline: as §1

[15] = test system: PPARg homodimer (NR concentration 180 nM)
Outline: as §1

[16] = test system: PXR:RXRa (NR concentration 270 nM, RXRa partner concentration 90 nM)
Outline: as §1

[17] = test system: PXR homodimer (NR concentration 270 nM)
Outline: as §1

[18] = test system: RARa:RXR (NR concentration 270 nM, RXRa partner concentration 90 nM)
Outline: as §1

[19] = test system: RARa homodimer (NR concentration 270 nM)
Outline: as §1

[20] = test system: RARb:RXRa (NR concentration 270 nM, RXRa partner concentration 90 nM)
Outline: as §1

| Sequence | PBM binding z-score [1] | PBM binding z-score [2] | PBM binding z-score [3] | PBM binding z-score [4] | PBM binding z-score [5] | PBM binding z-score [6] | PBM binding z-score [7] | PBM binding z-score [8] | PBM binding z-score [9] | PBM binding z-score [10] | PBM binding z-score [11] | PBM binding z-score [12] | PBM binding z-score [13] | PBM binding z-score [14] | PBM binding z-score [15] | PBM binding z-score [16] | PBM binding z-score [17] | PBM binding z-score [18] | PBM binding z-score [19] | PBM binding z-score [20] |
| --- | --- | --- | --- | --- | --- | --- | --- | --- | --- | --- | --- | --- | --- | --- | --- | --- | --- | --- | --- | --- |
| TCTTGTAGATCAACAGGAGGTTATGAAAGATCGA | 0.335 | 1.2 | 0.215 | 0.914 | -0.0997 | 1.2 | 0.228 | 1.25 | 2.43 | 1.78 | 1.42 | 0.582 | 0.881 | 1.46 | -0.255 | 0.762 | -0.367 | 0.694 | -0.449 | 0.283 |
| CGAACTCGGTCATTGACAGGACAGTGAATAGTAA | 1.78 | 1.2 | 0.283 | 0.401 | -0.271 | 1.07 | 0.725 | 0.451 | -0.134 | 0.0163 | 2.98 | 2.26 | -0.213 | -0.299 | 0.0566 | 0.137 | -0.233 | 0.436 | -0.219 | 2.14 |
| TCATATAGGTAAACAGATGAAAGTCCGTAAGTTA | 1.23 | 0.739 | 0.342 | 0.86 | -0.0548 | 1.14 | 1.36 | 2.08 | 3.81 | 3.18 | 3.98 | 2.76 | 1.5 | 0.808 | 0.603 | 0.869 | 0.583 | 0.622 | 1.28 | 0.483 |
| CCTAGTTGGTCAACGTCACACACGCTATAGGTAC | 0.458 | 0.525 | 0.431 | 0.877 | 0.581 | 0.58 | 1.25 | 0.719 | 0.299 | 0.407 | 2.03 | 1.8 | 0.867 | 0.424 | 1.37 | 0.444 | 0.536 | 0.716 | 1.34 | 1.21 |
| AGTCACAGTTCAGGACGAGGTAACGTAAAGCACG | 1.01 | 0.828 | 0.0856 | 0.666 | -0.159 | 1.35 | 1.15 | 0.998 | 0.403 | 0.623 | -0.095 | 0.996 | 0.513 | 0.376 | 0.443 | 1.13 | 0.45 | 1.52 | 0.51 | 2.08 |
| TCATATAGGTAAATAGGTGAAAGTCCGTAAGTTA | 1.38 | 1.32 | 0.298 | 1.06 | -0.103 | 3.79 | 5.17 | 5.12 | 4.83 | 5.34 | 5.74 | 6.26 | 1.25 | 1.38 | 1.18 | 1.13 | 0.363 | 1.44 | 1.54 | 0.905 |
| GCTTACGGGTCAAAGGTTATAGCGTGAATAGAAT | 7.45 | 5.66 | 0.631 | 5.61 | 0.387 | 6.97 | 11 | 9.25 | 9.52 | 9.99 | 4.36 | 6.22 | 1.03 | 1.18 | 2.67 | 5.96 | 0.264 | 7.96 | 0.595 | 4.33 |
| GTACCAAGGTGAAAAGGTCGTTGATGAGTAGGCG | 2.32 | 1.94 | 0.42 | 1.99 | -0.22 | 3.63 | 2.62 | 3.36 | 1.38 | 2.94 | 1.77 | 2.85 | 0.246 | -0.0504 | 2.35 | 2.73 | 0.862 | 3.71 | 0.82 | 3.35 |
| TCGAGTAGGTTACCAATGGGTCATTCAGCTTTCT | 1.16 | 3.38 | 0.134 | 2.15 | -0.601 | 2.66 | 0.754 | 1.91 | 1.5 | 1.72 | 3.45 | 2.82 | 0.364 | -0.28 | 1.39 | 1.88 | -0.563 | 2.5 | -0.538 | 1.77 |
| ACTATTAGTTGACTTTGGGCAACCGATACGACGC | 0.0915 | 0.0714 | 0.0306 | 0.155 | 0.67 | -0.00502 | 0.965 | 0.394 | 0.326 | 0.537 | -0.00927 | 0.141 | 1.83 | 1.67 | 0.55 | 0.0456 | 0.199 | 0.481 | 0.975 | 0.454 |
| GCTAGTTGGTCGGTAAAAGGTCACACACCGGTCG | 3.17 | 4.03 | 3.77 | 3.81 | 0.63 | 4.74 | 5.58 | 6.73 | 4.85 | 6.87 | 0.248 | 3.4 | 0.279 | 0.356 | 3.46 | 4.78 | 1.24 | 5.17 | 1.42 | 4.08 |
| ACTATTAGTTGAGACGAGGGCAACCCATAGGTTG | 0.567 | -0.017 | -0.102 | 0.0689 | 0.34 | 0.296 | 0.846 | 0.162 | 0.398 | 0.326 | 0.0223 | 0.455 | 0.5 | 0.77 | 0.831 | 1.31 | 0.412 | 0.966 | 0.536 | 1.07 |
| ACTATTAGTTGAGACGAGGGCAAGCGATAGGTTG | 0.338 | -0.125 | -0.12 | -0.138 | -0.0702 | 0.257 | 0.699 | 0.134 | 0.381 | 0.467 | 0.296 | 0.365 | 0.712 | 0.625 | 0.663 | 1.05 | 0.306 | 0.73 | 0.56 | 0.659 |
| ACTGGCAGGCCAAGGGTCACTCAAGATTAGTCCG | 2.36 | 2.55 | -0.0676 | 2.36 | -0.732 | 3.88 | 5.21 | 5.21 | 3.1 | 5.1 | -0.446 | 2.2 | -0.302 | -0.62 | 1.74 | 2.97 | -0.0528 | 3.8 | -0.0207 | 3.4 |
| GCAGCTAGGTCAACTGATGGTCAGCTAAAGCTCG | 3.76 | 2.29 | -0.24 | 1.56 | -0.578 | 3.37 | 2.48 | 3.01 | 0.457 | 1.89 | 4.33 | 4.15 | -0.285 | -1.01 | 1.13 | 1.2 | -0.968 | 2.49 | -0.66 | 4.24 |
| GCGACTGGGGCAAAGCAGGATACCATAAGGTTGG | 0.421 | -0.82 | -0.556 | -0.347 | -0.952 | 0.75 | 1.31 | 1.03 | -0.094 | 0.712 | 4.62 | 3.04 | -0.478 | -1.16 | -0.484 | -0.583 | -0.738 | -0.211 | -0.407 | 0.604 |
| CCTACTGGGCCAAAAAGGTCATGGATGCCGATAA | 3.67 | 4.35 | 2.1 | 4.13 | -0.189 | 5.2 | 4.16 | 4.82 | 1.68 | 3.88 | 3.31 | 4.16 | 0.474 | -0.298 | 4.05 | 4.81 | 0.732 | 5.53 | 1.87 | 4.27 |
| TCAGATAGGTAAATGCTAGGTGAAAGTCCGATCT | -0.114 | 0.46 | -0.0618 | 0.329 | -0.66 | 0.824 | 0.231 | 2.17 | 3.59 | 2.99 | 2.06 | 0.684 | 0.761 | 0.0198 | 0.547 | 0.13 | -0.341 | 0.568 | -0.137 | 0.156 |
